Structures are written as SMILES. About 35 (0.04%) of roughly 85,000 compounds were called active.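 Rule for the calls: active = viability drop by adding the cancer drug above about 55%, with treated viability meeting a 40% cutoff (limit read from the data); inactive = the rest, inconclusive results apart.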 The sample as a whole holds a higher share of actives than the screen did.

Here are results for 21 molecules from PubChem BioAssay AID602 (SRMLSC, 2007).

The experiment is described as follows: MRP1 drug-resistance reversers in H69AR cells – cell-based, doxorubicin co-treatment, primary screen (AID 602).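 For differential viability (reversal): larger differential means the compound sensitizes cells more to doxorubicin.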 Particulars: CellTiter-Glo, 72 h, at 10 µM; for differential viability (reversal): stronger effect = higher value.
Setting [1] is: H69AR cells + 2 uM doxorubicin, measured here: viability with 2 uM doxorubicin, stronger effect = lower value.
The mark [2] stands for this setting: H69AR cells, measured here: cytotoxicity without doxorubicin.

Regarding `CC(c1ccco1)N(C(=O)Nc1ccccc1)C1CCCCC1` (stereo not drawn), the differential viability (reversal) (H69AR cells + 2 uM doxorubicin) was 8.57% (inactive). Moreover, the viability by setting is: under setting [1], 69.1%; under setting [2], 77.7%.
The corresponding values for `Cc1ccc(-n2c(SCC(=O)NCc3ccc4c(c3)OCO4)nnc2-c2cccnc2)c(C)c1` are -22.4% (inactive), 57.5% and 35.1%.
Taken in the same sequence, the figures for `Cc1ccc2cc(CCNC(=O)c3ccc4c(c3)OCO4)c(=O)[nH]c2c1` were -5.04% (inactive), 84.9% and 79.8%.
With `CSc1ccccc1NC(=O)c1cc(C2CC2)on1`, for the setting “H69AR cells + 2 uM doxorubicin”, the differential viability (reversal) is -6.53% (inactive). Moreover, the viability came to 97.2% under setting [1] and 90.7% under setting [2].
Consider `COc1ccc(N2CCN(C(=O)CCc3nc(-c4ccc(C)cc4)no3)CC2)cc1`, for which the differential viability (reversal) (H69AR cells + 2 uM doxorubicin) is 16.8% (inactive). Also, the viability under setting [1] came to 81.6% and the viability under setting [2] worked out at 98.4%.
`Cc1cccc(C)c1OC(=O)CSc1nnc(-c2ccccc2)o1`: where the note is “H69AR cells + 2 uM doxorubicin”, the differential viability (reversal) was 9.93% (inactive). Moreover, the viability is 88.5% under setting [1] and 98.4% under setting [2].
Take `COc1ccc(CCNS(=O)(=O)c2ccc(Cl)s2)cc1OC`: the differential viability (reversal) (H69AR cells + 2 uM doxorubicin) is 13.7% (inactive). Besides, the viability is 79.3% under setting [1] and 93% under setting [2].
For `O=C(NCc1ccco1)c1ccc(Cn2c(=O)c3sccc3n(Cc3ccc(F)cc3)c2=O)cc1`, the differential viability (reversal) (H69AR cells + 2 uM doxorubicin) is 11.8% (inactive). The viability came out at 70.9% under setting [1] and 82.7% under setting [2].
Turning to `O=c1[nH]c2c(c(=O)n1Cc1ccccc1)CCC2`, the differential viability (reversal) (H69AR cells + 2 uM doxorubicin) is 3.8% (inactive). The viability runs as follows: under setting [1], 94.9%; under setting [2], 98.7%.
Taken in the same sequence, the figures for `CC(=O)c1ccc2c(c1)c1ccccc1n2CC(C)C` were -0.04% (inactive), 73.3% and 73.2%.
The corresponding values for `CCc1ccc(CNC(=O)C2CC(=O)N(CCc3ccc(C)cc3)C2)cc1` (stereo not drawn) are 1.99% (inactive), 97.6% and 99.5%.
In the case of `CCC(C)(C)n1nnnc1CN1CCN(c2nc3ccc(C)cc3cc2C#N)CC1`, the differential viability (reversal) (H69AR cells + 2 uM doxorubicin) was 0.16% (inactive). In addition, the viability reads like this: under setting [1], 81.3%; under setting [2], 81.4%.
On to `COc1ccccc1C(c1nnnn1C(C)(C)C)N1CCN(Cc2ccccc2)CC1` (stereo not drawn), for which, for the setting “H69AR cells + 2 uM doxorubicin”, the differential viability (reversal) is 9.02% (inactive). Also, the viability reads like this: under setting [1], 76.2%; under setting [2], 85.2%.
The corresponding values for `CC1CCN(S(=O)(=O)c2ccc(S(=O)(=O)NCc3ccco3)cc2)CC1` are -17.8% (inactive), 93.1% and 75.4%.
As to `O=S(=O)(N1CCCCC1)N1CCNCC1`, the differential viability (reversal) (H69AR cells + 2 uM doxorubicin) is -0.65% (inactive). Moreover, the viability under setting [1] amounted to 101% and the viability under setting [2] amounted to 100%.
Turning to `CCCNC(=O)c1ccccc1NC(=O)CSCc1ccc(OC)cc1`, the differential viability (reversal) (H69AR cells + 2 uM doxorubicin) was 16.1% (inactive). Further, the viability amounted to 67.8% under setting [1] and 83.9% under setting [2].
Consider `O=C(COC(=O)c1n[nH]c2ccccc12)NCc1ccccc1`, for which the differential viability (reversal) (H69AR cells + 2 uM doxorubicin) was 1.28% (inactive). Besides, the viability reads like this: under setting [1], 95.4%; under setting [2], 96.7%.
Taken in the same sequence, the figures for `CCN(CC)CCn1c(=S)[nH]c2ncccc2c1=O` were 12.4% (inactive), 88.8% and 101%.
On to `COC(=O)C1=C(Nc2ccc(OC)cc2)C=C(C)C(C(=O)OC)C1c1ccc(C)cc1` (stereo not drawn), for which the differential viability (reversal) (H69AR cells + 2 uM doxorubicin) was -22.3% (inactive). Besides, the viability reads like this: under setting [1], 77.8%; under setting [2], 55.6%.
Taken in the same sequence, the figures for `CCC(O)CNc1nc(-n2nc(C)cc2C)nc2sc3c(c12)CC(C)(C)OC3` (stereo not drawn) were -4.15% (inactive), 48.8% and 44.6%.
As for `Cc1cccc(OCCCC(=O)Nc2ccc(S(=O)(=O)N3CCCC3)cc2)c1`, the differential viability (reversal) (H69AR cells + 2 uM doxorubicin) is 6.98% (inactive). Besides, the viability runs as follows: under setting [1], 82.2%; under setting [2], 89.2%.
